# Legend:
# Test in all cases: PBM binding z-score (relative to random genomic background probes); higher = stronger binding; sequences stand for … in GC…GCGATTGACAGCGTAGAATGAAGG
# [1] = test system: RARb homodimer (NR concentration 270 nM)
# How it was run: (§1)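 The probes on custom Agilent 4×180K protein-binding microarrays were double-stranded, with 34-nt variable regions bearing direct-repeat seeds, single-nucleotide variants, half-site ablations and random human genomic background sequences. Incubation lasted 1 h with ligand-free nuclear receptor dimers in PBS pH 7.4, 2% milk, 0.02% Triton X-100, 1 mM DTT, 0.2 mg/mL BSA and 0.4 mg/ml salmon testes DNA. Antibodies against each partner (one per run) detected bound dimers, and fluorescence scans were regression-normalized. Binding z-scores take the random background probes as reference.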
# [2] = test system: RARg:RXRa (NR concentration 270 nM, RXRa partner concentration 90 nM)
# How it was run: as §1
# [3] = test system: RARg homodimer (NR concentration 270 nM)
# How it was run: as §1
# [4] = test system: RXRa DBDmut IVT, anti-RXR (DBD mutation: RXRa K156A/R161A, NR concentration 90 nM)
# How it was run: as §1
# [5] = test system: RXRa homodimer (NR concentration 180 nM)
# How it was run: as §1
# [6] = test system: THRa:RXRa (NR concentration 90 nM, RXRa partner concentration 90 nM)
# How it was run: as §1
# [7] = test system: THRa homodimer (NR concentration 90 nM)
# How it was run: as §1
# [8] = test system: VDR homodimer (NR concentration 270 nM)
# How it was run: as §1
Sequence,PBM binding z-score [1],PBM binding z-score [2],PBM binding z-score [3],PBM binding z-score [4],PBM binding z-score [5],PBM binding z-score [6],PBM binding z-score [7],PBM binding z-score [8]
CCTTACGGCTCAAGGTTATAGCACGGGTGGTACG,0.426,0.285,0.278,-0.298,0.615,1.05,0.716,0.469
TCTTGTAGAACAGCAGGTTAAGAAAGCTGGCCAA,-0.365,-0.24,-0.558,0.506,0.0431,-0.111,-1.15,-0.882
AGAACGAGGGCACGCTGAGTTGACAGCAGAGTAG,1.43,2.35,2.33,1.6,1.73,2.16,-0.174,1.79
ATATGTAGGTTACATCCGGGTCACTCAGGCTATG,3.14,3.8,2.2,0.745,3.03,3.94,2.97,2.29
TTTGCTAGGTCAACGATGGTCAGCTAATCTGCTA,3.69,4.05,5.28,1.02,2.67,3.33,1.02,0.00226
TCTTGTAGACCAGCAGGTTAAGAAAGCTGGCCAA,0.0516,-0.0399,-0.6,0.357,0.393,0.00833,-0.609,-0.234
GCTTTTAGTTGAAAGGGCAACCGAATGATTCTCG,1.78,1.2,1.29,0.971,1.06,0.54,-0.708,-0.32
CCTCGGAGGACAGAAGGCCAGAGCTGTCCGCTTT,0.275,-0.112,0.0875,-0.346,-0.765,0.0492,-0.927,-0.212
GCAGACAGGTGACACGCAGGTAACTCAGGGTGGC,0.28,0.798,0.52,-0.855,0.715,0.997,-0.377,-0.397
TCTAGCAGGCCAGAGGGTCACTAAAGAGGTACGG,2.52,2.5,2.05,-0.16,2.02,1.39,-0.413,0.287
CGAACTAGGTCAGAACAGGACAGTAAAGGATGAT,2,2.48,3.35,0.613,1.27,3.43,0.235,0.325
TCTGCAAGGTCAGTTGGTCAGCTAACGAGCTGCC,3.59,4.63,5.16,2.42,2.78,3.02,0.921,1.12
CCTACTGGGCCAAGGACATTGATCAGTCAAAGCA,0.324,0.0324,0.267,-0.538,-0.348,1.29,0.695,0.333
CGTCCAAGGTTAATGCTAGGTCAGTGAAAGCATT,3.14,4.63,2.64,1.27,1.78,3.44,1.31,0.435
AGTCAAAGTTCAATAGGTAACGTAAGATTCAGCT,3.98,5.19,5.37,4.02,3.85,1.72,0.00177,3.4
GTACGAAGGTGAATAGGTCGTTGATGAGTAGGCG,1.82,2.78,1.4,-0.12,1.81,0.742,-0.401,0.0149
AGAATGAGGTTAAGATCAGGTAAACAGAATACAT,0.989,2.66,1.76,1.17,2.81,3.55,1.36,0.461
CAAACTAAGTCACAGAGGTCAAAGTCCGTGCGTA,4.47,5.34,4.96,2.26,5.91,3.71,1.87,4.45
CGACCTAGGTCAAGGACAGTGAATCTCCGCACGC,3.02,4.65,4.69,1.82,3.41,3.39,2.25,0.294
CCTATTAGTTGACCATAAGGGCAACAGAAGCTCG,1.77,1.46,1.16,0.685,0.825,1.76,1.15,0.832
TCTTGTAGATCAGAGGTTAAGAAAGCCGAAGCCT,0.579,0.522,0.221,0.653,1.5,0.868,-0.337,0.103
CCTACTGGGCCAAAGGTTATTGATTCCAATGCTC,1.57,2.07,0.739,0.31,2.12,1.13,-0.123,0.0494
TCGAGTCGGTTAGGGGCATTCAGAATGGCGTCGA,0.345,-0.19,-0.321,0.196,0.0404,1.38,-0.39,1.12
CAAACTAGGTCACCGGAAGGTCGAAGTCCGCATG,4.74,6.69,6,1.66,4.65,4.04,2.22,1.97
CGAACTAGGTCAAGGAAAGTGAATCTCCGCACGC,2.71,3.5,3.7,1.16,2.43,2.42,0.746,0.143
TCATATAGGTAATACAGGTGAAAATCGGCATCTA,0.328,0.729,0.82,1.8,1.72,0.836,0.391,0.435

# Reference: the supplement of paper PMC6555819
